Data as given in PubChem BioAssay (NCI).
About 83,000 compounds went through this panel and 20% of them were active in at least one assay; those are over-represented in the sample as a whole.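 Cell lines were cultured in 96-well plates, exposed to a single compound concentration, and assessed for percent growth 48 hours later.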 Values without a mark were called inactive. Activity calls are given as the source filed them. How the source made its calls: active means growth percent below 10; inactive means the rest.

How the values were obtained:
Experiment in all cases: NCI-60 one-dose screen, 48 h (100 = growth as untreated, 0 = no growth, -100 = all killed)
Settings in all cases: 10 µM unless noted
NCI-H23 lung = test system: NCI-H23 lung
NCI-H226 lung = test system: NCI-H226 lung
NCI-H322M lung = test system: NCI-H322M lung
HOP-62 NSCLC = test system: HOP-62 NSCLC
NCI-H460 lung = test system: NCI-H460 lung
HOP-92 NSCLC = test system: HOP-92 NSCLC
NCI-H522 lung = test system: NCI-H522 lung
A549/ATCC NSCLC = test system: A549/ATCC NSCLC
786-0 renal = test system: 786-0 renal
COLO 205 colon = test system: COLO 205 colon

Structure (SMILES)	growth (NCI-H23 lung)	growth (NCI-H226 lung)	growth (NCI-H322M lung)	growth (HOP-62 NSCLC)	growth (NCI-H460 lung)	growth (HOP-92 NSCLC)	growth (NCI-H522 lung)	growth (A549/ATCC NSCLC)	growth (786-0 renal)	growth (COLO 205 colon)
COc1cc(-c2nn(-c3cccc(NC(=O)Nc4cc(C(F)(F)F)cc(C(F)(F)F)c4)c3)cc2-c2ccncc2)ccc1Cl	-3.3% (active)	8.68% (active)	26.1%	-77.6% (active)	-49.7% (active)	-50.2% (active)	-34.4% (active)	-23.8% (active)	-71.1% (active)	-98.7% (active)
NC(N)=Nc1nc2ccccc2o1	108%	107%	106%	88.4%	99.8%	-9.02% (active)	107%	109%	109%	138%
COc1ccc(N=Cc2c(O)ccc3c2oc2cc(Cl)c(O)c(Cl)c23)cc1	93.7%	101%	122%	95%	99.8%	88.8%	68.1%	95.5%	88.8%	131%
COc1ccc(C(=O)c2cc(OC)c3c(c2)OCO3)cc1O	30.4%	66.9%	51.4%	35.5%	8.5% (active)	44.1%	-7.3% (active)	24.5%	44%	84.9%
COc1cc(/C=C/C(=O)c2ccc(Nc3ncnc4cc(OC)c(OC)cc34)cc2)cc(OC)c1	94.7%	113%	105%	116%	109%	76.4%	92.4%	84.9%	92.3%	117%
O=C(Nc1cccc(-n2cc(-c3ccncc3)c(-c3ccc(Cl)c(O)c3)n2)c1)c1ccc(N2CCOCC2)c(C(F)(F)F)c1	61.3%	107%	82.1%	40.4%	5.81% (active)	10.2%	39.6%	31.4%	59.6%	96.1%
C=C1C(=O)O[C@H]2[C@H]1CC/C(Cn1cc(CNC(=O)Cc3cn(C(=O)c4ccc(Cl)cc4)c4ccc(OC)cc34)nn1)=C\CC[C@@]1(C)O[C@@H]21	19.7%	70.9%	88.3%	78.6%	88.5%	-65.8% (active)	-50.7% (active)	68.4%	-82.7% (active)	-74% (active)
COc1ccc(Nc2nc(N)nc3c2CCN(Cc2ccc(OC)cc2OC)C3=O)cc1	73.1%	88%	71.1%	63.2%	67.8%	7.69% (active)	89.3%	85.6%	72.1%	110%
Cc1ccc(S(=O)(=O)NCCNc2cc(-c3cn(C(C)(C)C)nc3-c3cccc(O)c3)ccn2)cc1	74.7%	61.8%	82.2%	93.3%	60.8%	75.1%	68.1%	70.6%	68.5%	18.1%
CNC(=S)NNC(=O)C1CC1	97.9%	109%	121%	106%	115%	96%	108%	99.2%	97.2%	113%
COc1ccc(C2C=C(c3ccc(N)cc3)N=C3SC=CN32)cc1OC (stereo not given)	101%	107%	102%	108%	116%	109%	101%	99.7%	104%	114%
COc1ccc(/C=C/c2c(C(C)=O)c(C)nc3ccccc23)cc1	60.9%	92.6%	99.3%	79.2%	100%	79.3%	61.2%	80.6%	94.9%	106%
Nc1cccc(-c2nc3sccn3c2-c2ccnc(NCCCNS(=O)(=O)c3cccc4ccccc34)n2)c1	44.3%	29.8%	63.5%	64.3%	35.5%	92.4%	34.9%	39.2%	53.9%	24.1%
O=C1/C(=C/c2ccc(Cl)cc2)CN(Cc2cn(CCNc3ccnc4cc(Cl)ccc34)nn2)C/C1=C\c1ccc(Cl)cc1	-71.3% (active)	-70.6% (active)	-87% (active)	-100% (active)	-78.6% (active)	-75% (active)	-99.4% (active)	-85.1% (active)	-88.7% (active)	-100% (active)
COc1cc(-c2nc(N=Nc3c(O)[nH]c4ccc(Br)cc34)[nH]c(=O)c2C#N)cc(OC)c1OC	102%	84.1%	99.4%	105%	104%	92.8%	84.9%	99.4%	99.8%	114%
N=C(N)c1ccc(-c2ccc(-c3cncc4ccccc34)s2)cc1F	-67.9% (active)	-64% (active)	-67.6% (active)	-83.3% (active)	-72.4% (active)	-87.1% (active)	-90.5% (active)	-76.8% (active)	-91.2% (active)	-85.6% (active)
